Source: PubChem (National Center for Advancing Translational Sciences (NCATS))
This is a sample that favours compounds with a hit; in the whole collection about 1% have one here.
WRN inhibitor: inhibitors of human WRN helicase; Q14191; WRN helicase unwinding, fluorescent forked duplex, kinetic; Potency, µM (highest dose often 114 µM), for inactives: at the top dose activity change, negative = inhibition, actives largely listed as inhibitors; actives 0.46% (n = 360,000); AID 651768; also: nearly all actives have a fitted effect of over 55% in size
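WRN at 20 nM final preincubated with compound 15 min at room temperature; reaction started with 100 nM fluorophore/quencher forked duplex oligonucleotide and 2 mM ATP final. Unwinding followed kinetically by red fluorescence (ex 525, em 598 nm).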
L3MBTL1 inh: blocks human L3MBTL1 | Q9Y468 | AlphaScreen L3MBTL1–H3K9me1 peptide binding | Potency, µM (top dose mostly 57.1 µM), for the others: at the highest dose activity, negative = inhibition, hits mostly inhibitors | actives 0.66% (n = 230,000); also: nearly all actives have a fitted effect of over 60% in size
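First, the protein-peptide complex forms for 30 min at room temperature (L3MBTL1 50 nM, biotinylated H3K9me1 peptide 75 nM). Next, compounds are pin-transferred and incubated 30 min. Finally, AlphaScreen beads are added and read after 30 min.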
FEN1 inh: inhibitors of human flap endonuclease 1; AID 588795; actives 0.35% (n = 390,000); P39748; Recombinant FEN1 flap cleavage, fluorescence, 15 min; Potency, µM (top dose mostly 114 µM), inactives show at the highest dose activity change, negative = inhibition, most hits filed as inhibitors; also: nearly all actives have a fitted effect of over 65% in size
Target sequence (P39748 whole entry, looked up): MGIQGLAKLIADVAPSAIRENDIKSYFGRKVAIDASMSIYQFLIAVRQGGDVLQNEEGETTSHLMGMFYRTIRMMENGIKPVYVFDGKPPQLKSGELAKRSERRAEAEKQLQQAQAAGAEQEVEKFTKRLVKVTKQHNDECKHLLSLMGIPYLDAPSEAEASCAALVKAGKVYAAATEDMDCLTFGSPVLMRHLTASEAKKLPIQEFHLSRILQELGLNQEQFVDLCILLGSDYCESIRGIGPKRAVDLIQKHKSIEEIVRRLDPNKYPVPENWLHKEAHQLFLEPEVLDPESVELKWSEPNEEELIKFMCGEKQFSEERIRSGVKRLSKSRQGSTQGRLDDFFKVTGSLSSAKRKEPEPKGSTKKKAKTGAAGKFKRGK
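Read-out was taken twice, immediately and after 15 min, following addition of 50 nM substrate to 10 nM FEN1 that had sat with test compound for 15 min at room temperature. Curves came from a four-parameter Hill model.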
APE1 inh-1: inhibitors of human APE1 endonuclease; P27695; recombinant APE1, TAMRA/BHQ-2 abasic DNA cleavage fluorescence; Potency, µM (doses to about 65.8 µM), for inactives: top-dose activity change, negative = inhibition, hits mostly inhibitors; actives 0.35% (n = 350,000); AID 2517;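 also: plate controls were vehicle for no effect and reference inhibitor for full effect; nearly all actives have a fitted effect of over 55% in size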
Target sequence (P27695 whole entry, looked up): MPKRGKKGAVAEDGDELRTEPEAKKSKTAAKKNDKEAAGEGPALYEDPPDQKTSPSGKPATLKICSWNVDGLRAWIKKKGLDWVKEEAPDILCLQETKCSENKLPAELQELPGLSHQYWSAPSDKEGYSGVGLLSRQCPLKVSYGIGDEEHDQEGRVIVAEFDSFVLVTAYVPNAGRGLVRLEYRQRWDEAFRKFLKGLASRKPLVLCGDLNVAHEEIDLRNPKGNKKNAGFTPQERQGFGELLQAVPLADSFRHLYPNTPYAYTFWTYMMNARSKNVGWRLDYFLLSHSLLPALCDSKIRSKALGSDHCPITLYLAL
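Readout is kinetic fluorescence (ex 525, em 598 nm) from cleavage of 50 nM TAMRA/BHQ-2 THF abasic duplex by 0.75 nM APE1, compound added 15 min beforehand at RT.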
BLM helicase inh: blocks DNA unwinding by human BLM helicase | P54132 | recombinant BLM DNA unwinding, fluorescence dequenching | Potency, µM (doses to about 56.1 µM), inactives show at the highest dose activity change, negative = inhibition, usual class: inhibitors | actives 0.2% (n = 350,000);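 also: plate controls were vehicle for no effect and no enzyme for full effect; nearly all actives have a fitted effect of over 35% in size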
RECQ1 inh-1: blocks DNA unwinding by human RECQ1. RECQ1 DNA unwinding, red fluorescence kinetic read. actives 0.54% (n = 240,000). P46063. Potency, µM (top dose mostly 57.3 µM), without a hit: at the highest dose activity, negative = inhibition, hits mostly inhibitors. AID 2549;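 also: plate controls were vehicle for no effect and no enzyme for full effect; nearly all actives have a fitted effect of over 30% in size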
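RECQ1T1 50 nM; forked duplex (20 bp + 30-nt ss tails) 200 nM, ATP 2 mM final; pH 8.0, 2 mM MgCl2, 2.5 ug/ml poly(dI-dC); 15 min compound preincubation; discontinuous kinetic read over 2 h at RT.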
DNA dye displace: counter-screen for APE1 inhibitors: DNA dye displacement; shares compounds with APE1 inh-1; DNA fluorescent dye displacement counterscreen, fluorescence; Potency, µM (highest dose often 28.5 µM), inactives show top-dose activity change, negative = inhibition, actives largely listed as inhibitors; actives 7% (n = 480); AID 2564;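 also: loss of thiazole orange fluorescence as the dye is displaced from duplex DNA; 0% = ThO with dsDNA and no compound and -100% = ThO without dsDNA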
Endo IV inh: blocks E. coli endonuclease IV DNA cleavage. shares compounds with APE1 inh-1. E. coli Endo IV, fluorogenic AP-site DNA cleavage. Potency, µM (series often up to 27.1 µM), for the others: top-dose activity change, negative = inhibition, actives largely listed as inhibitors. actives 4% (n = 560). AID 2565;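 also: plate controls were uninhibited enzyme wells for no effect and no enzyme buffer wells for full effect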
APE1 inh-2: APE1 (human) endonuclease inhibition, confirmation | Potency, µM (series often up to 57.1 µM), for inactives: at the highest dose activity change, negative = inhibition, usual class: inhibitors | actives 44% (n = 750) | AID 2572 | purified APE1, fluorogenic abasic-site DNA cleavage | shares compounds with APE1 inh-1; also: nearly all actives have a fitted effect of over 30% in size
APE1 FP: compounds that displace a DNA probe from human APE1; shares compounds with APE1 inh-1; APE1 binding to TAMRA-labelled double-stranded DNA, fluorescence polarization displacement; Potency, µM (series often up to 28.5 µM), without a hit: at the highest dose activity, negative = inhibition, hits mostly inhibitors; actives 7% (n = 480); AID 2573
RECQ1 conf: confirmation of human RECQ1 helicase inhibitors | shares compounds with RECQ1 inh-1 | RECQ1 helicase DNA unwinding, fluorescence | Potency, µM (highest dose often 229 µM), inactives show at the highest dose activity change, negative = inhibition, hits mostly inhibitors | actives 28% (n = 610) | AID 2708; also: nearly all actives have a fitted effect of over 45% in size
ADP FP counter: ADP displacement flagged in RECQ1 inhibitor counter-screen; shares compounds with RECQ1 inh-1; actives 27% (n = 530); ADP fluorescence polarization displacement counterscreen; Potency, µM (top dose mostly 228 µM), without a hit: at the highest dose activity change, negative = inhibition, hits mostly inhibitors; also: nearly all actives have a fitted effect of over 45% in size
RECQ1 inh-2: RECQ1 helicase inhibition confirmed, round 2 | shares compounds with RECQ1 inh-1 | AID 504841 | recombinant RECQ1 DNA unwinding, red fluorescence | actives 15% (n = 1,100) | Potency, µM (titrated, usually from 119 µM), inactives show at the top dose activity, negative = inhibition, hits mostly inhibitors; also: nearly all actives have a fitted effect of over 50% in size
Starred values were filed as active, the others as inactive; i = inactive; ? = inconclusive; . = not tested or not shown; ! = repeats disagree; [ ] = another dose, or the depositor's remark. Calls follow the shape of the dose curve; as a rule, active = well fitted curve in the direction sought with a large enough effect; inconclusive = small, poorly fitted or top-dose-only effect, or another doubt; inactive = no such curve, though single readings can be large; an effect the other way counts as inactive or inconclusive. Unless noted, % is scaled to controls: 0 for no effect and ±100 for the full control effect; potency is read from the fitted curve at half-maximal effect.

SMILES	WRN inhibitor	L3MBTL1 inh	FEN1 inh	APE1 inh-1	BLM helicase inh	RECQ1 inh-1	DNA dye displace	Endo IV inh	APE1 inh-2	APE1 FP	others
O=C(O)C[C@@H]1C(=O)O[C@@H]2C(COC(=O)c3cc(O)c(O)c(O)c3)O[C@@H](OC(=O)c3cc(O)c(O)c(O)c3)[C@@H](OC(=O)c3cc(O)c(O)c4c3[C@H]1[C@H](O)C(=O)O4)[C@H]2OC(=O)c1cc(O)c(O)c(O)c1 (stereo not given in full)	.	.	.	0.0089µM*	0.1µM*	0.11µM*	?	?	0.0022µM*	?	RECQ1 conf=0.45µM*;ADP FP counter=32µM*
COc1ccc(-n2ncc(C(=O)Nc3cccc(C(F)(F)F)c3)c2C2CCN(C(=O)OC(C)(C)C)CC2)cc1	.	.	-1%	.	3%	.	.	.	.	.
C/C(=N\NC(=O)c1ccncc1)c1ccc(N2CCOCC2)cc1	0%	-2%	15%	0%	.	.	.	.	.	.
O=C(OC1Cc2c(O)cc(O)cc2OC1c1cc(O)c(O)c(O)c1-c1c(C2Oc3cc(O)cc(O)c3CC2OC(=O)c2cc(O)c(O)c(O)c2)cc(O)c(O)c1O)c1cc(O)c(O)c(O)c1 (stereo not given)	.	.	.	0.13µM*	7.9µM*	4.5µM*	.	28µM*	0.32µM*	.
CN1C(=O)S/C(=C/c2cccn2-c2cccc(C(=O)O)c2)C1=O	-6%[11.6 µM]	?	-22%	?	-1%	1%	?	1%	?	?
Cn1c(SCC(=O)N/N=C/C=C/c2ccco2)nc2ccccc21	?	22µM*	?	10µM*	1%	18µM*	?	-8%	?	0%	RECQ1 conf=?
O=C(/C=C/c1ccco1)N1CCc2ccccc21	-2%	-27%	2%	-12%	-5%	i	.	.	.	.
CN1CCN(c2ncc3nc(-c4ccccc4)c(=O)n(-c4ccccc4)c3n2)CC1	.	.	.	2%	5%	-5%	.	.	.	.
O=C(c1ccc(Cl)cc1)N1CCN(c2cccc3[nH]ccc23)CC1	4%	-27%	0%	?	3%	?	.	.	.	.	RECQ1 inh-2=-4%
COc1cc(N(C)C)cc(CN(C)CCc2ccc([N+](=O)[O-])cc2)c1O	.	.	.	3.2µM*	14µM*	10µM*	0%[57.1 µM]	3%[57.1 µM]	?	-9%[57.1 µM]	RECQ1 conf=100µM*;ADP FP counter=?;RECQ1 inh-2=50µM*
O=c1c(-c2c(O)cc(O)c3c(=O)cc(-c4ccc(O)cc4)oc23)c(-c2ccc(O)cc2)oc2cc(O)cc(O)c12	56µM*	.	50µM*	0.79µM*	13µM*	13µM*	14µM*	?	2µM*	0%
Cc1c2ccccc2cc[n+]1CCCS(=O)(=O)[O-]	-7%	8%	7%	-2%	-8%	i	.	.	.	.
O=c1c2ccccc2nc(COc2ccccc2)n1/N=C/c1ccc(O)c(O)c1	?	.	-4%	?	-26%	28µM*	?	51%	?	7%
O=[N+]([O-])c1ccc(/C=C/C2=NN(c3ccccc3)C(c3ccco3)C2)o1 (stereo not given)	?	?	-9%	?	-22%	?	21%	?	14µM*	-86%	RECQ1 inh-2=7.9µM*
Cn1c(SCC(=O)Nc2ccc3nc(SCC(=O)N4CCCC4)sc3c2)nnc1-c1ccc(N)cc1	?	.	-33%	10µM*	-29%	0.63µM*	.	.	?	.	RECQ1 conf=7.1µM*;ADP FP counter=?;RECQ1 inh-2=?
CC(C)CNC1=CC(=O)CC(c2ccco2)C1 (stereo not given)	-21%	?	-1%	6.3µM*	-23%	11µM*	1%	10%	-11%[24.4 µM]	-17%	RECQ1 conf=?;ADP FP counter=?;RECQ1 inh-2=?
CNC[C@H](O)c1ccc(O)c(O)c1	.	?	.	7.9µM*!	-3%	18µM*!	-3%[57.1 µM]	31%[57.1 µM]	?	-5%[57.1 µM]	RECQ1 conf=?;ADP FP counter=14µM*
Cc1cc(N/N=C(/CCC(=O)O)C(=O)O)nc2ccccc12	-1%	9%	-4%	?	2%	-4%	.	.	.	.	RECQ1 conf=9%;ADP FP counter=-13%
Oc1ccccc1Oc1c(F)c(F)nc(N2CCCC2)c1F	-16%	-24%	-10%	?	-23%	-25%	-9%	-1%	?	-6%
CCCCn1c(=N)c(S(=O)(=O)c2ccc(C)cc2)cc2c(=O)n3cc(C)ccc3nc21	.	.	0%	.	-3%	.	.	.	.	.
O=C(CSc1nnc(SCc2ccc(Cl)cc2)s1)N/N=C/c1c[nH]c2ccccc12	?	-15%	?	0%	?	i	.	.	-21%	.
CNc1ccccc1	6%	-4%	-7%	-4%	.	16%	.	.	.	.
Cc1ccc2oc(=O)n(CC(=O)OC(C)C)c2c1	10%	0%	3%	?	3%	-8%	-11%	-4%	-8%[24.4 µM]	?
CCN[C@@H]1C[C@H](N)[C@@H](OC2OC(CN)=CCC2N)[C@H](O)[C@H]1O[C@H]1OC[C@](C)(O)[C@H](NC)[C@H]1O (stereo not given in full)	.	.	.	1%[21 µM]	.	.	.	.	.	.
C=C(CO)C1Cc2cc(C(C)=O)ccc2O1 (stereo not given)	-33%	.	?	20µM*	-7%	?	2%	8%	10µM*	-37%	RECQ1 inh-2=?
COc1ccc2c(c1)c(=O)oc1cc3oc(C)c(C)c3cc12	.	.	.	?	-16%	-12%	38%	-2%	5.6µM*	-4%
CC(=O)OCCNc1nc(-c2ccccc2)nc2ccccc12	4%	0%	14%	10%	1%	?	.	.	.	.	RECQ1 inh-2=-9%
